Measurements published in PubChem BioAssay (NCATS).
Values without a mark were called inactive. Inconclusive results are not listed. Entries that show only a call come without a potency. Activity calls are given as the source filed them. Unless noted, calls come from the whole dose curve; as a rule, active = well fitted curve in the direction sought with a large enough effect; inconclusive = small, poorly fitted or top-dose-only effect, or another doubt; inactive = no such curve, though single readings can be large; an effect the other way counts as inactive or inconclusive.

Tests used:
[1] = target: Dual specificity protein kinase CLK4 (Homo sapiens) (UniProt Q9HAZ1); assay: qHTS Assay for Inhibitors of CDC-like Kinase 4 (ADP-FP Assay) (AID 1795); note: series mostly up to about 50 µM; nearly all actives have a fitted effect of over 60% in size
How it was run: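 Recombinant human Clk4 (6.25 nM) phosphorylated RS repeat peptide (100 uM) with 1 uM ATP in Tris pH 7.5/MgCl2/EGTA/DTT/Triton buffer for one hour. ADP was quantified by Transcreener competitive fluorescence polarization against an ADP calibration curve.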

[2] = target: Mitogen-activated protein kinase 10 (Mus musculus) (UniProt Q61831); assay: JNK3 AlphaScreen Assay (AID 530; active = well fitted curve in either direction with a large enough effect, not every such curve was filed as active;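 note: kinase came from lysate of stimulated human HepG2 cells; signal reports phosphorylation of biotinylated GST-cJun 1-79 at Ser73 with 10 µM ATP; series mostly up to about 57 µM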)
How it was run: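 Kinase buffer: 20 mM Tris-HCl pH 7.6, 10 mM MgCl2, 1 mM DTT, 0.1 mM Na3VO4, 0.01% Tween-20; ATP 10 uM. Substrate biotin-GST-cJun(1-79), enzyme from activated HepG2 lysates. Detection by Ser73 phospho-antibody AlphaScreen.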

[3] = Viability counterscreen for antagonist of constitutive androstane receptor (CAR) against the NCATS DSHEA and TCM libraries (AID 1794837);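 note: compound exposure lasted 24 h before viability reading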
How it was run: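 HepG2-CYP2B6-hCAR cells (2,500/well) were allowed to attach for 5 h, then exposed to compounds with 48 uM CITCO for 24 h at 37C. Viability was read by CellTiter-Fluor fluorescence after 1 h.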

[4] = Viability counterscreen for agonist of constitutive androstane receptor (CAR) against the NCATS DSHEA and TCM libraries (AID 1794838)
How it was run: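 HepG2-CYP2B6-hCAR cells (2,500/well) attached 5 h, then got compounds plus 0.75 uM PK11195 final. After 24 h at 37C, viability read by CellTiter-Fluor fluorescence (Ex/Em 405/540 nm).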

[5] = target: Nuclear receptor subfamily 1 group I member 3 (Homo sapiens) (UniProt Q14994); assay: Primary qHTS for agonist of constitutive androstane receptor (CAR) against the NCATS DSHEA and TCM libraries (AID 1794839); note: potency is the fitted concentration of half-maximal effect
How it was run: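 HepG2-CYP2B6-hCAR cells (2,500/well) were attached for 5 h, then treated for 24 h at 37 °C with compounds plus 0.75 µM PK11195. Luciferase luminescence (ONE-Glo) was read, with CellTiter-Fluor viability (Ex/Em 405/540 nm).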

[6] = HepG2 viability counterscreen (readout 2: ATP content) against the NCATS DSHEA and TCM libraries (AID 1794840);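 note: HepG2 cells exposed to substances for about 24 h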
How it was run: (§1)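 HepG2 cells (1,000 cells/well) attached ~4 h, then treated ~24 h at 37C with substances. Protease activity read by GF-AFC (25 uM final, 30 min, Ex/Em 380/510 nm); ATP content then by CellTiter-Glo luminescence.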

[7] = HepG2 viability counterscreen (readout 1: protease activity) against the NCATS DSHEA and TCM libraries (AID 1794841);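 note: cells exposed to compounds for about 24 h before the protease read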
How it was run: as §1

[8] = target: Cytochrome P450 3A4 (Homo sapiens) (UniProt P08684); assay: qHTS for inhibitors of CYP3A4 against the NCATS DSHEA and TCM libraries (AID 1919971); note: potency is the fitted concentration of half-maximal effect
How it was run: (§2)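 Isoform-specific enzyme and substrate levels; enzyme-free wells as background. Reaction: 1x NADPH regenerating system, 30-45 min, room temperature, shielded from light; luminescent detection reagent added, 30 min.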

[9] = target: Cytochrome P450 2D6 (Homo sapiens) (UniProt P10635); assay: qHTS for inhibitors of CYP2D6 against the NCATS DSHEA and TCM libraries (AID 1919972)
How it was run: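 qHTS, concentration–response format with most substances from 19.5 nM. CYP2D6 + pro-luciferin substrate, 15 min with compound, then 1x NADPH regen, 30–45 min RT dark. Glo detection 30 min, luminescence. Quinidine control.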

[10] = target: Cytochrome P450 2C9 (Homo sapiens) (UniProt P11712); assay: qHTS for inhibitors of CYP2C9 against the NCATS DSHEA and TCM libraries (AID 1919973); note: potency is the fitted concentration of half-maximal effect
How it was run: as §2

[11] = KB-3-1 P-gp reporter qHTS against the NCATS DSHEA and TCM libraries (AID 1919975)
How it was run: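 Parental KB-3-1 human cervical adenocarcinoma cells (500 cells/well, DMEM + 10% FBS) were treated with substances for ~72 h at 37C; viability was read by CellTiter-Glo luminescence.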

[12] = target: Cytochrome P450 1A2 (Homo sapiens) (UniProt P05177); assay: qHTS for inhibitors of CYPIA2 against the NCATS DSHEA and TCM libraries (AID 1919976); note: potency is the fitted concentration of half-maximal effect
How it was run: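 Furafylline served as the plate control. Compounds met CYP1A2 and pro-luciferin substrate 15 min before NADPH regeneration solution (1x) was added; after 30-45 min at RT, P450-Glo reagent was added for 30 min and luminescence was measured.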

[13] = qHTS Counterscreen for compound interference against the NCATS DSHEA and TCM libraries (AID 1919978); conditions: firefly luciferase detection reagent interference, luminescence
How it was run: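 D-luciferin (1 uM final) or 100 mM potassium phosphate buffer alone was preincubated 15 min at RT with compounds (19.5 nM to 39.8 uM final). Luciferin detection reagent was then added and luminescence read after 30 min at RT.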

[14] = Dual reporter qHTS for agonist of Pregnane X Receptor (hPXR) against the NCATS DSHEA and TCM libraries: Fluorescence readout (AID 1920058)
How it was run: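 In this qHTS counter-read, reporter-bearing HepG2 cells in charcoal-stripped serum received substances for approximately 24 h before viability was assessed fluorometrically with CellTiter-Fluor.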

[15] = Dual reporter qHTS for antagonist of Pregnane X Receptor (hPXR) against the NCATS DSHEA and TCM libraries: Fluorescence Readout (AID 1920061)
How it was run: (§3)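 hPXR-Luc HepG2 cells exposed 24 h at 37 C to compounds with 2 uM rifampicin in antagonist mode; luciferase luminescence measured by ONE-Glo, with CellTiter-Fluor viability read beforehand.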

[16] = target: Nuclear receptor subfamily 1 group I member 2 (Homo sapiens) (UniProt O75469); assay: Dual reporter qHTS for agonist of Pregnane X Receptor (hPXR) against the NCATS DSHEA and TCM libraries: Luminescence readout (AID 1920059)
How it was run: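 Luminescent PXR reporter read (ONE-Glo) after a CellTiter-Fluor viability read, following 24 h, 37C treatment of HepG2 cells stably carrying hPXR-Luc.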

[17] = target: Nuclear receptor subfamily 1 group I member 2 (Homo sapiens) (UniProt O75469); assay: Dual reporter qHTS for antagonist of Pregnane X Receptor (hPXR) against the NCATS DSHEA and TCM libraries: Luminescence Readout (AID 1920060);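 note: HepG2 cells carrying hPXR luciferase reporter stimulated with rifampicin at 2 µM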
How it was run: as §3

[18] = target: Cytochrome P450 2C19 (Homo sapiens) (UniProt P33261); assay: qHTS for inhibitors of CYP2C19 against the NCATS DSHEA and TCM libraries (AID 1919974);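 note: luminescence from luciferin released by CYP2C19 oxidation of a pro-luciferin substrate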; note: potency is the fitted concentration of half-maximal effect
How it was run: as §2

Cytochrome P450 3A4 (Homo sapiens), sequence (P08684 whole entry, looked up, canonical isoform): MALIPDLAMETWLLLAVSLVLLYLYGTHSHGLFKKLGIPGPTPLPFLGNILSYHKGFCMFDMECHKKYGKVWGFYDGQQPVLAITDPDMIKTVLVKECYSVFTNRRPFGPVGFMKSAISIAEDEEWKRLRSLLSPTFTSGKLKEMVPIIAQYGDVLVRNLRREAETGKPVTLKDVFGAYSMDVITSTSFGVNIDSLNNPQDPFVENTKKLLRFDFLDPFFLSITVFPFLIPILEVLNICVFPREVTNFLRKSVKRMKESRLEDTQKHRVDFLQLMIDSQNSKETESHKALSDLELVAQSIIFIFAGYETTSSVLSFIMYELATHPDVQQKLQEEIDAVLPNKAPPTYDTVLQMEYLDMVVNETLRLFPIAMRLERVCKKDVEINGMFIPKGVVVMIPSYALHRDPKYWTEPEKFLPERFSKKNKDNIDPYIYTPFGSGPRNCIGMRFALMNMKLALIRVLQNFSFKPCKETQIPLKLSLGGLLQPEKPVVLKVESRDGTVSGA
Nuclear receptor subfamily 1 group I member 2 (Homo sapiens), sequence (O75469 whole entry, looked up): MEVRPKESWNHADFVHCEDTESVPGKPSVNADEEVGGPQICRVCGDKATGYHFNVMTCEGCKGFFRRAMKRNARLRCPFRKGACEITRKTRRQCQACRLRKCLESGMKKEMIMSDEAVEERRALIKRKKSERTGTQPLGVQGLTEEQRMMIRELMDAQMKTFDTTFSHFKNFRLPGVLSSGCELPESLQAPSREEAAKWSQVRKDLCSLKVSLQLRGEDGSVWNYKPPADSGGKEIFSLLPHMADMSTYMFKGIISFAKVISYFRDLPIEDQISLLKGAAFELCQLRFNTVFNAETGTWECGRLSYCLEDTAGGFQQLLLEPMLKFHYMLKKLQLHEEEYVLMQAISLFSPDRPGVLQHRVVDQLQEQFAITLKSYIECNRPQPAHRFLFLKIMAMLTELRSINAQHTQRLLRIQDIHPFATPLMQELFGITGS
Cytochrome P450 2D6 (Homo sapiens), sequence (P10635 whole entry, looked up): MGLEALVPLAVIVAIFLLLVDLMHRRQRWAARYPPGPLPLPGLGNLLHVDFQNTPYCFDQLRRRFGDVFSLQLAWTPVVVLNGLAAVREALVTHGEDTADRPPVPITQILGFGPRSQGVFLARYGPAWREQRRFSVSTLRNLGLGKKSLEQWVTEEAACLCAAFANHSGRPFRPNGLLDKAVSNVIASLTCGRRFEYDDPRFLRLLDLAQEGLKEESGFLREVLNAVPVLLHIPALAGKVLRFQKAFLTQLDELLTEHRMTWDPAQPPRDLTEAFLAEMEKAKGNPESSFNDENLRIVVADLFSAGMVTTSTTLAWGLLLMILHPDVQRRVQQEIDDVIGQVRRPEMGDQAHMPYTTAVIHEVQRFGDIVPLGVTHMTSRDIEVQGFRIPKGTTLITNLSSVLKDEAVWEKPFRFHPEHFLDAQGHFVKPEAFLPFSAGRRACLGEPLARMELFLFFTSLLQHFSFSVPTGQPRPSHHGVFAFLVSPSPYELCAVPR
Cytochrome P450 2C9 (Homo sapiens), sequence (P11712 whole entry, looked up): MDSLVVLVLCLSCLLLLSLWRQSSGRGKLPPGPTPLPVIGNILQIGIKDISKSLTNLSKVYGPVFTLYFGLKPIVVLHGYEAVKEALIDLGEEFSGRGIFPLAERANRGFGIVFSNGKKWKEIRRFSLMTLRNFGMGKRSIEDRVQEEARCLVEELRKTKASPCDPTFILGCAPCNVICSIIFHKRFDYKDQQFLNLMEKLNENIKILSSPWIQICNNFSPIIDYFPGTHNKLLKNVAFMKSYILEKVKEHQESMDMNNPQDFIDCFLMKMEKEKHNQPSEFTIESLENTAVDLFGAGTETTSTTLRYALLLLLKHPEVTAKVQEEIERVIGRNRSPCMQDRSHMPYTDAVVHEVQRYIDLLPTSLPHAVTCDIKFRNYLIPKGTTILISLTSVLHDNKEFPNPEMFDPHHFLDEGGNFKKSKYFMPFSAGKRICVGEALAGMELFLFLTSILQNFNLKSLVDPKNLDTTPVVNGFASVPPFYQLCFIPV
Cytochrome P450 2C19 (Homo sapiens), sequence (P33261 whole entry, looked up): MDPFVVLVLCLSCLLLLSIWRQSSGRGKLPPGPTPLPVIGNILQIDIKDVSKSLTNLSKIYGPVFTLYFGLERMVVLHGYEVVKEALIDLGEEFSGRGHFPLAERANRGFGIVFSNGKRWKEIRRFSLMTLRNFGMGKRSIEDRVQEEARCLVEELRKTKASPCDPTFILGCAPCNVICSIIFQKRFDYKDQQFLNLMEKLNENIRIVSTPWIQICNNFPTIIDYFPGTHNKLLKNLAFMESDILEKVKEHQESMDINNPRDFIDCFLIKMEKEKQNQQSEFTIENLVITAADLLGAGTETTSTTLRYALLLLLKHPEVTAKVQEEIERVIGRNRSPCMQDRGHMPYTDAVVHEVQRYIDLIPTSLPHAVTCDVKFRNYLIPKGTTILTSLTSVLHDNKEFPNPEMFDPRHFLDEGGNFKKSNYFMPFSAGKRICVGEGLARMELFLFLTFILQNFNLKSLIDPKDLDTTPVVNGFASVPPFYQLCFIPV
Nuclear receptor subfamily 1 group I member 3 (Homo sapiens), sequence (Q14994 whole entry, looked up): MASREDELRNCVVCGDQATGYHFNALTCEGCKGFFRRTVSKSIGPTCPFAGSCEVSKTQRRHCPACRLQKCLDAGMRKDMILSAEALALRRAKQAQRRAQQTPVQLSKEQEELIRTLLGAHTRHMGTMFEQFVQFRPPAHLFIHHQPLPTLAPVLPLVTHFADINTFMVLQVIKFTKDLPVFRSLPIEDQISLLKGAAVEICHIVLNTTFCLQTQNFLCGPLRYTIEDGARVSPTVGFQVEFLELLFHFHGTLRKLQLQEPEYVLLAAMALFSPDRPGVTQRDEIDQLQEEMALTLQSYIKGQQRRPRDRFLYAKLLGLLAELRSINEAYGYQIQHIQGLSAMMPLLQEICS
Cytochrome P450 1A2 (Homo sapiens), sequence (P05177 whole entry, looked up): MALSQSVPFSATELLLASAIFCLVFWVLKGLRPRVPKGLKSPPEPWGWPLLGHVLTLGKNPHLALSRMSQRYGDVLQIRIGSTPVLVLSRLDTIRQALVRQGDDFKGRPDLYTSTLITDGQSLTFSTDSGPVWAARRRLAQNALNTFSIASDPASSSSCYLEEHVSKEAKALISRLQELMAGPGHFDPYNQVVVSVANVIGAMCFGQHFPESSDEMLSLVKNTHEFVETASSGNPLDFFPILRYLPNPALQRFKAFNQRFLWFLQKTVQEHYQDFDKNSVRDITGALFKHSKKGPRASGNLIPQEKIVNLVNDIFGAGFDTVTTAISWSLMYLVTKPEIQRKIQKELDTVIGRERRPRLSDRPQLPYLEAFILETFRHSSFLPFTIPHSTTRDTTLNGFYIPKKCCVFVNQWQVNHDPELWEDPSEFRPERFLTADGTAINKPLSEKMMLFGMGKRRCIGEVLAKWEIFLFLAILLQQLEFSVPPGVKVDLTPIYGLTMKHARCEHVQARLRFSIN
Dual specificity protein kinase CLK4 (Homo sapiens), sequence (Q9HAZ1 whole entry, looked up): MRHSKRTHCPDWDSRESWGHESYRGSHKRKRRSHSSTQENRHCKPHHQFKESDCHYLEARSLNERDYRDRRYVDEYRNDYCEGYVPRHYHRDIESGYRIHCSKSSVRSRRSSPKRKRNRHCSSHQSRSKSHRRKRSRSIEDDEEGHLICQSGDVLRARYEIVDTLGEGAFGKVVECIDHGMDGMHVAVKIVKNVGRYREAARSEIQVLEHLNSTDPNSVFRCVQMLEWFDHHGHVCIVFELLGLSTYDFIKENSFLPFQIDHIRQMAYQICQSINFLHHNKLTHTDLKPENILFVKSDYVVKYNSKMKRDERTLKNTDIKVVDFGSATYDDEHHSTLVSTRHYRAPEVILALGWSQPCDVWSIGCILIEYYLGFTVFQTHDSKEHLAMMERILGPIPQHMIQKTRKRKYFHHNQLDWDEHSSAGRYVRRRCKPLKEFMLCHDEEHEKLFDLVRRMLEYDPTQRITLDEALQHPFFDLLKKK

Compound	Potency [1]	Potency [2]	outcome [3]	outcome [4]	Potency [5]	outcome [6]	outcome [7]	Potency [8]	Potency [9]	Potency [10]	outcome [11]	Potency [12]	max response [13] [%]	outcome [14]	outcome [15]	Potency [16]	outcome [17]	Potency [18]
Cc1ccccc1-c1nc(Nc2ccncc2)c2ccccc2n1	inactive																	
COc1ccc(/C=C/c2cc(OC)cc(=O)o2)cc1		inactive	inactive	inactive	14.1 µM (active)	inactive	inactive	inactive	inactive	inactive	inactive	10 µM (active)	0.752	inactive	inactive			
CC1(C)CC[C@]2(C(=O)O)CC[C@]3(C)C(=CCC4[C@@]5(C)CC[C@H](O)[C@@](C)(CO)C5CC[C@]43C)[C@H]2C1 (stereo partly specified)			inactive	inactive	inactive	inactive	inactive		inactive	inactive	inactive	inactive	-0.0807	inactive	inactive	inactive	inactive	
COc1cc(/C=C/c2ccccc2)oc(=O)c1		inactive	inactive	inactive	12.6 µM (active)	inactive	inactive	inactive	inactive	inactive	inactive	7.08 µM (active)	2.93	inactive	inactive			
CCCCCCCCC[C@@H](O)CC(=O)CCc1ccc(O)c(OC)c1			inactive	inactive	12.6 µM (active)	inactive	inactive		inactive		inactive		2.63	inactive	inactive		inactive	6.31 µM (active)
CCCCCCCC/C=C/CCCCCCCCCC(=O)O			inactive	inactive	inactive	inactive			inactive		inactive	inactive	-1.3	inactive	inactive	inactive	inactive	inactive
CCCCCCCC/C=C\CCCCCCCCCCCCCC(=O)O			inactive	inactive	inactive	inactive	inactive		inactive	inactive	inactive	inactive	-2.19	inactive	inactive	inactive	inactive	inactive
CC1=C2[C@H](/C=C(\C)C(=O)O)CC[C@@H](C)[C@H]2CC1		inactive	inactive	inactive		inactive	inactive	inactive	inactive		inactive	inactive	1.69	inactive	inactive	inactive	inactive	
CC(C)=CCC[C@](C)(O[C@@H]1O[C@H](CO)[C@@H](O)[C@H](O)[C@H]1O)[C@H]1CC[C@]2(C)[C@@H]1[C@H](O)C[C@@H]1[C@@]3(C)CC[C@H](O[C@@H]4O[C@H](CO)[C@@H](O)[C@H](O)[C@H]4O[C@@H]4O[C@H](CO)[C@@H](O)[C@H](O)[C@H]4O)C(C)(C)[C@@H]3CC[C@]12C			inactive	inactive	inactive	inactive	inactive	inactive		inactive	inactive		4.23	inactive	inactive	inactive	inactive	inactive
C[C@@H]1CC[C@]2(C)CC[C@]3(C)C(=CC(=O)C4[C@@]5(C)CC[C@@H](O)[C@](C)(C(=O)O)C5CC[C@]43C)C2[C@H]1C (stereo partly specified)			inactive	inactive	inactive	inactive	inactive		inactive		inactive		2.52	inactive	inactive	inactive	inactive	
CCCCCCCCC/C=C/C(=O)CCc1ccc(O)c(OC)c1			inactive	inactive		inactive	inactive	15.8 µM (active)		11.2 µM (active)	inactive		4.66	inactive	inactive			3.98 µM (active)
O=C(O)c1ccccc1			inactive	inactive	inactive	inactive	inactive	inactive	inactive	inactive	inactive	inactive	-0.483	inactive	inactive	inactive		inactive
CCCCCCCC/C=C\CCCCCCCCCCCC(=O)O			inactive	inactive	inactive	inactive	inactive		inactive		inactive		1.35	inactive	inactive	inactive	inactive	
CC(C)[C@H](C)CC[C@@H](C)[C@H]1CC[C@H]2[C@@H]3CC=C4C[C@@H](O)CC[C@]4(C)[C@H]3CC[C@]12C			inactive	inactive	inactive	inactive	inactive	inactive	inactive	inactive	inactive	inactive	2.09	inactive	inactive	inactive		inactive
